The first assay addresses SLC25A25. As to the kind of experiment: pooled miR-30 sensor sort-seq; sequence = guide strand. The following applies: shRNA.
TGCATGAGCACCTTGAGCCTGT showed a sensor-assay potency score (higher = more potent) of -0.00686.
Sequence TTAAATGACAACTTCTAACGTC came in with a sensor-assay potency score (higher = more potent) of 0.538.
TAGTCTCTCCACTCGTTCCAGT showed a sensor-assay potency score (higher = more potent) of -0.705.
Regarding TTGAGCGTCTCGTAGACTGCAA, the sensor-assay potency score (higher = more potent) was 0.033.
Same read-out and setting: in the case of AAATTCTTCAAAGTCTAGCTGC it was 0.318; in that of TTCTCGTAGACCACGTAGCTGA, -0.478; in that of TTCCAGTCGATGGTCATCGTGC, -0.398.
TTCTTTTTGTCCAAACTCTTAA yielded a sensor-assay potency score (higher = more potent) of -1.04.
Sequence TAGACTGCAAGGTCGATGCCGG gave a sensor-assay potency score (higher = more potent) of -0.614.
The same measure, in the same setting: the figure for TAAATGACAACTTCTAACGTCC is 0.0926.

The target in another assay is SLC25A30. The description is as above. The conditions noted are these: shRNA.
For the sequence TAAGTGCCTATCTTGATGGTGC, the sensor-assay potency score (higher = more potent) turned out to be 0.212.
Still for that read-out and setting: the figure for TTGCTTTGCGCTTGCATCCGAA is -1.2; for TAGAGTTTCATCTTCTGGGCGT it is 0.316.
Turning to TATCGGTAGAGTTTCATCTTCT, the sensor-assay potency score (higher = more potent) came out at 0.16.
On the same count and under the same terms, the figure for TGTCTGTAACAAGCAATCCAGG is -1.42; for TTCAATGAATAGTCGCTTCAAG it is -0.455.
TAAATGTTCATGAAGTTGCCTA gave a sensor-assay potency score (higher = more potent) of -0.274.
TATCATTCCTCCTTGAATGGTG registered a sensor-assay potency score (higher = more potent) of -0.0231.
For the sequence TTATAGAGAGCAAAAAACCCTT, the sensor-assay potency score (higher = more potent) was -0.63.
For TGTAGCCAGAACATCTGCCATC, the sensor-assay potency score (higher = more potent) is -1.32.
Turning to TTATCGGTAGAGTTTCATCTTC, the sensor-assay potency score (higher = more potent) was -0.374.

In a further assay the target is SLC25A38. Described as above. The conditions noted are these: shRNA.
TAACATAAGCGTTTCCACCGTG gave a sensor-assay potency score (higher = more potent) of 0.26.
In turn, TTTGATAACATCCGCAGGTTGA yielded a sensor-assay potency score (higher = more potent) of -0.428.
The same measure, in the same setting: in the case of TGAGTTTTGATAACATCCGCAG it was -0.615; in that of TATGAGTTTTGATAACATCCGC, -0.0581; in that of TAGGACTTCATCTTACTGCAGA, -0.516.
On the same count and under the same terms, in the case of TTGATGACTCCTCTTTTGGAGA it was -1.04; in that of TATATTTTTGGTCTGGTTGTAA, 0.16.
Consider AAGAGTACAGCCAACATCCCAA, for which the sensor-assay potency score (higher = more potent) was -0.0219.
Regarding TTGAAAATAAGTGTCACTGCTT, the sensor-assay potency score (higher = more potent) amounted to 0.827.
Same read-out and setting: in the case of ATAGGTGACATACAGACCCCTG it was -0.876; in that of ATGAGTTTTGATAACATCCGCA, 0.0272; in that of TATGAATTGATGACTCCTCTTT, 0.416.

In a further assay the target is SLC25A3. The description is as above. The following applies: shRNA.
The sequence TAAGTGTAACTGAGAATCCGTT showed a sensor-assay potency score (higher = more potent) of -0.605.
On the same count and under the same terms, the figure for TTTAAATCCAAGTCTCTTGAGG is -0.533; for TTGAGGACCAGAGAAGCACTGC it is 0.0253; for TTCACAACTGTACTCTTCCACG it is -0.783.
The sequence TAAATCTGAAACTCTTGCCTTA displayed a sensor-assay potency score (higher = more potent) of 0.121.
TTGCACAAAAGACTCCAGCTAT displayed a sensor-assay potency score (higher = more potent) of 0.0495.
In the case of TATGGTATCTGTCTCATCCAGA, the sensor-assay potency score (higher = more potent) was 0.075.

The values are drawn from the OligoGym collection.
Also: reference of the scale not given here.
